Screens (PubChem)
KB-3-1 cytotox = KB-3-1 parental cell cytotoxicity | Potency, µM (doses to about 46.1 µM), actives largely listed as cytotoxic | KB-3-1 viability, CellTiter-Glo ATP luminescence, 72 h | hit rate 1.4% among 400,000; also: % is scaled to controls: 0 for no effect and ±100 for the full control effect; nearly all actives have a fitted effect of over 60% in size
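Viability of parental KB-3-1 cells, measured by CellTiter-Glo luminescence, followed a 72 h incubation at 37 °C with pinned compounds in phenol-red-free DMEM containing 10% FBS.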
TGFb inhibitor = blocks TGF-b signaling | hit rate 1.2% among 410,000 | HepG2 CAGA-GFP TGF-b/SMAD3 reporter, GFP fluorescence, 18 h; TGF-beta stimulated, 500 pg/mL final | Potency, µM (titrated, usually from 46.1 µM), inactives show top-dose activity, negative = inhibition, hits mostly inhibitors; also: % is scaled to controls: 0 for no effect and ±100 for the full control effect; nearly all actives have a fitted effect of over 65% in size
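HEPG2 CAGA-GFP cells (1000/well, DMEM with 1% FBS) were pre-incubated 2 h at 37 degrees C, given compound by pin tool, then stimulated with TGF-beta at 500 pg/mL final for 18 h before per-cell GFP fluorescence imaging.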
HT1080-NT tox = kills 2HG-producing HT-1080-NT fibrosarcoma cells | HT-1080-NT fibrosarcoma viability, CellTiter-Glo ATP luminescence, 48 h | Potency, µM (top dose mostly 46.1 µM), without a hit: at the highest dose activity, negative = less viability, actives largely listed as cytotoxic | hit rate 1.6% among 360,000 | AID 686970;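 also: NT is the 2HG producing partner of a matched IDH1 knockdown line; 0% = DMSO-treated cells and -100% = media-only wells without cells; nearly all actives have a fitted effect of over 55% in size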
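HT-1080-NT; 750 cells/well; 5% FBS RPMI; 48 h compound, 37 degrees C; CellTiter-Glo luminescence; curve fitting and curve-class assignment.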
HT1080 IDH1KD tx = toxicity to HT-1080 IDH1 knockdown cells (counter line) | HT-1080 IDH1 knockdown viability, ATP luminescence, 48 h | hit rate 2% among 360,000 | AID 686971 | Potency, µM (doses to about 46.1 µM), without a hit: at the top dose activity, negative = toxicity, hits mostly cytotoxic;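 also: 0% = DMSO wells and -100% = cell-free medium wells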
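CellTiter-Glo luminescence after 48 h compound exposure at 37 degrees C of IDH1-knockdown HT-1080 cells in 5% FBS RPMI. %Activity scaled between DMSO wells and cell-free media wells, with curves fitted and assigned curve classes.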
HepG2 tox = kills HepG2 cells in TGF-b inhibitor counter-screen. HepG2 CAGA-GFP viability, ATP luminescence, 18 h. Potency, µM (highest dose often 46.1 µM), for the others: at the top dose activity change, negative = cytotoxicity, most hits filed as cytotoxic. hit rate 0.76% among 410,000
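HepG2 CAGA-GFP cells (1000/well, DMEM with 1% FBS) received compound, then TGF-beta at 500 pg/mL final, and were incubated 18 hours at 37 degrees C. Viability was read by CellTiter-Glo luminescence. Media-only wells were set as complete cell-killing and DMSO as no toxicity.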
KB-V1 MDR tox = KB-V1 MDR subline cytotoxicity. Potency, µM (top dose mostly 46.1 µM), usual class: cytotoxic. KB-V1 MDR cells viability, CellTiter-Glo, 72 h. hit rate 3.4% among 400,000; also: % is scaled to controls: 0 for no effect and ±100 for the full control effect; nearly all actives have a fitted effect of over 60% in size
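Luminescent ATP read-out (CellTiter-Glo, 10 min) measures survival of drug-selected KB-V1 MDR cells after 72 h, 37 degrees C compound exposure. Medium: phenol-red-free DMEM, 10% FBS. Values from fitted concentration-response curves.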
Active calls of the source: *; i = inactive; ? = inconclusive; · = no result given. Hits are enriched below; roughly 6.6% of the tested compounds scored in any of these assays. Calls follow the shape of the dose curve; as a rule, active = well fitted curve in the direction sought with a large enough effect; inconclusive = small, poorly fitted or top-dose-only effect, or another doubt; inactive = no such curve, though single readings can be large; an effect the other way counts as inactive or inconclusive. Potency is read from the fitted curve at half-maximal effect.

SMILES	KB-3-1 cytotox	TGFb inhibitor	HT1080-NT tox	HT1080 IDH1KD tx	HepG2 tox	KB-V1 MDR tox
COc1cccc(N2CC(O)=C(c3nc4ccccc4s3)C2=N)c1	7.3µM*	?	?	?	-19%	3.3µM*
CCOc1ccc(C2=Nn3c(nnc3-c3ccc(OC)cc3)SC2)cc1	2.9µM*	?	?	6.5µM*	-42%	3.3µM*
COc1ccc(-c2cc(C)no2)cc1S(=O)(=O)NC1CCC(C)CC1 (stereo not given)	i	?	·	·	-4%	i
Cc1[nH]n(-c2ccccc2)c(=O)c1C(c1cc(Cl)ccc1O)c1c(C)[nH]n(-c2ccccc2)c1=O	·	7.9µM*	·	·	-62%	·
O=C1C(=Cc2ccccn2)CCc2ccccc21	?	10µM*	?	?	13µM*	?
CNC(C)C(=O)NC(C(=O)N1CCCC1C(=O)NC1CCCc2ccccc21)C(C)C (stereo not given)	i	2%	1%	-6%	-1%	i
Cc1cccc(OCc2nnc(SCC(=O)N3c4ccccc4CCc4ccccc43)o2)c1	i	-17%	-8%	-13%	-1%	?
Cc1cccc(Sc2ccc([N+](=O)[O-])cc2[N+](=O)[O-])n1	i	-21%	?	18µM*	-14%	i
CCOC(=O)c1cc(-c2ccccc2)n(CCC(=O)Nc2ccc(C(F)(F)F)cc2)c1C	·	?	·	·	-65%	·
O=C(c1ccc(Br)s1)N1CCN(C/C=C/c2ccccc2)CC1	i	1%	-2%	-25%	-32%	15µM*
O=C(Cn1c(=O)c(=O)n(Cc2ccccc2)c2ccc(Cl)cc21)Nc1cccc(F)c1	i	-11%	-10%	-6%	-11%	13µM*
C[C@H](NC(=O)c1nc[nH]c1C(=O)N[C@@H](CCCCNC(=O)OC(C)(C)C)C(=O)OC(C)(C)C)c1ccccc1	?	?	?	?	-4%	21µM*
O=C(N/N=C1\CCc2ccccc21)c1ccccc1Cl	i	-8%	3%	-6%	-21%	i
Cc1nc2ccccc2nc1-c1csc(-c2ccccc2)n1	i	?	·	·	-28%	?
COc1cc(SC)ccc1C(=O)Nc1ccc(Br)cn1	?	6%	27%	20%	5%	18µM*
Cc1ccccc1-n1c(SCC(=O)Nc2ccc3c(c2)OCO3)nnc1-c1ccccn1	?	15%	0%	-7%	-13%	2.1µM*
Nc1ccccc1Nc1ccccc1	i	?	-3%	-8%	20µM*	?
Cc1ccccc1C(NC(=O)C1CCN(Cc2ccc(Oc3ccccc3)cc2)CC1)c1ccsc1 (stereo not given)	?	3%	21µM*	?	-29%	?
CCCOc1ccc(-c2nnn(CC(=O)Nc3cccc(C(=O)OC)c3)n2)cc1	i	-6%	9%	6%	-31%	13µM*
NC(=S)N/N=C/c1ccc(-c2cc(Cl)cc(Cl)c2)o1	i	?	5%	8%	-28%	?
COc1ccc(-c2c3c(nc4sc5c(Cl)nc(C)nc5c24)CCC3)cc1	7.3µM*	3%	14%	11%	1%	?
COc1cc(OC)c(C2=NOC(C(=O)NCc3cccnc3)C2)cc1Cl (stereo not given)	?	3%	?	?	-13%	i
COc1ccc(C2CC(=O)c3c([nH]c(C(=O)OC4CCCCCC4)c3C)C2)cc1OC (stereo not given)	i	-21%	·	·	1%	i
CCOc1ccc(Cn2c(CNS(=O)(=O)c3ccc(C(C)(C)C)cc3)nc3cccnc32)cc1	·	?	·	·	-29%	·
O=C(CSc1nc(-c2cccs2)cc(C(F)(F)F)n1)Nc1cc(OCC(F)(F)F)cc([N+](=O)[O-])c1	?	-5%	?	16µM*	19%	?
SMILES	KB-3-1 cytotox	TGFb inhibitor	HT1080-NT tox	HT1080 IDH1KD tx	HepG2 tox	KB-V1 MDR tox
CC(=O)O[C@H]1C(=O)[C@]2(C)[C@H]([C@H](OC(=O)c3ccccc3)[C@]3(O)C[C@H](OC(=O)[C@H](O)[C@@H](NC(=O)c4ccccc4)c4ccccc4)C(C)=C1C3(C)C)[C@]1(OC(C)=O)CO[C@@H]1C[C@@H]2O	0.16µM*	?	?	0.015µM*	1%	18µM*
Cn1nnnc1Sc1ncnc2scc(-c3ccc([N+](=O)[O-])cc3)c12	?	13µM*	·	·	-103%	i
CCN(CC)c1ccc(NC(=O)c2cccc(C)c2)cc1S(=O)(=O)Nc1ccccc1OC	i	-22%	5%	0%	-12%	?
OCc1ccc2c(c1)c(-c1ccc3c(c1)OCCO3)c(-c1ccccc1)n2-c1ccccc1	?	20µM*	?	-18%	-8%	?
O=C(c1ccc(Cl)cc1)N1CCC(O)(CSc2ccccc2)CC1	i	-32%	-14%	-3%	-22%	i
CCOC(=S)SCC(=O)N1CCc2cc(OC)c(OC)cc2C1C1C(=O)CC(C)(C)CC1=O (stereo not given)	i	-20%	-8%	-7%	17%	i
O=C(N/N=C/c1cc(Cl)ccc1O)C(=O)Nc1ccccc1OC(F)(F)C(F)F	?	?	?	?	-9%	?
CCc1ccc(S(=O)(=O)c2nnn3c2nc(NCc2cccs2)c2sccc23)cc1	i	0%	·	·	-43%	i
CCN(CC)c1ccc2nc3ccc(N)cc3[n+](-c3ccccc3)c2c1	0.73µM*	?	10µM*	5.8µM*	-45%	?
c1ccc(CN2CN=C(Nc3nc4ccccc4s3)NC2)cc1	i	7%	-4%	-15%	0%	i
Brc1csc(CN2CCc3nc(Nc4ccccc4)ncc3C2)c1	?	13µM*	·	·	-42%	i
COc1ccccc1N=c1oc2cc(O)ccc2cc1C(N)=O	?	24%	23µM*	?	10µM*	?
O=C(Nc1ccc(-c2nc3cc(Cl)ccc3o2)cc1)c1cc2ccccc2o1	i	7%	·	·	-6%	i
CC(O)(c1ccc(F)c(F)c1)c1nc(/C=C/c2ccccc2)cs1 (stereo not given)	i	?	-27%	-24%	-55%	i
Cc1cccc(/C=C/c2cccs2)n1	2.3µM*	?	·	·	-25%	i
OC(COCC(F)(F)C(F)(F)C(F)(F)C(F)F)Cn1c2ccc(Cl)cc2c2cc(Cl)ccc21 (stereo not given)	?	10µM*	?	?	-117%	18µM*
CCOc1ccc(NC(=O)CC2C(=O)N(c3ccc(Cl)cc3)C(=O)N2Cc2cccs2)cc1 (stereo not given)	·	-19%	·	·	-22%	·
C=C(C)COc1ccc(-c2nc(N)ncc2-c2ccc(Cl)cc2)c(O)c1	?	?	?	-20%	-107%	23µM*
